experiment: 384-well plate pilot, post-Golgi transport modulator project, inhibition of yeast transport mutant growth (AID 636; in the data active means inhibition above about 31%); details: absorbance 615 nm, about 18 h, hits give high values

inhibition, inactive:
Cc1c(N=C2SCC(=O)N2c2c(C)n(C)n(-c3ccccc3)c2=O)c(=O)n(-c2ccccc2)n1C -1.43%
COc1cc(C2N=C(c3ccccc3)NO2)cc(Br)c1O (stereo unspecified) -3.12%
CC1(C)Cc2c(sc3c2C2=NCCN2C=N3)CS1 2.05%
Cc1ccc(C(C(=O)NC2CCCCC2)N(C(=O)c2csnn2)C2CCCC2)o1 (stereo unspecified) -0.65%
Cc1cn2c(-c3ccncc3)nnc2s1 -1.23%
CCOc1ccc(S(=O)(=O)Nc2ccc(Cl)cn2)c(C)c1C -5.06%
CN(C)CCC(c1ccc(Br)cc1)c1ccccn1 (stereo unspecified) -2.73%
COc1ccc(C(c2nnnn2C2CCCC2)N2CCC(C)CC2)c(OC)c1 (stereo unspecified) -0.26%
COCCN(CCOC)C(=O)CCn1c(=O)oc2ccccc21 -3.97%
CCOC(=O)c1sc2cccc(F)c2c1N -5.45%
CC1=NN(c2ccccc2)C(=O)C1 1.95%
COc1nc(-c2ccc(Cl)cc2)ccc1-c1noc(-c2ccncc2)n1 -6.99%

experiment: growth suppression of yeast trafficking mutant, preliminary HTS, modulators of trafficking downstream of Golgi apparatus project, 1536-format plate, OD 615 nm (AID 637); details: yeast transport mutant growth, absorbance 615 nm, 18 h; hits give high values

inhibition, inactive:
Cc1nnc(NC(=O)CCC(=O)N2CCC(C)CC2)s1 1.64%
Cc1ccc(-c2ccc(=O)n(CC(=O)NCCCN3CCCCC3C)n2)cc1 (stereo unspecified) -6.56%
O=C(CN1CCN(Cc2ccccc2)CC1)Nc1ccc(Cl)cn1 4.35%
O=C(Nc1cccc(OCC(=O)N2CCOCC2)c1)C1CCCCC1 0%
O=C(CN1CCN(c2ccccn2)CC1)N1c2ccccc2CCc2ccccc21 -0.55%
CCOc1ccc(NC(=O)C2CC(=O)N(CC)C(=Nc3ccc4c(c3)OCO4)S2)cc1 (stereo unspecified) -5.64%
CNC(=O)NCCN1CCCC1=O -3.09%
CCCNC(=O)c1cc(S(=O)(=O)N2CCc3ccccc32)ccc1F 2.18%
Cc1cc(NC(=O)c2cnn3c(C(F)F)cc(C4CC4)nc23)no1 3.11%
CCOC(=O)Cc1csc(/C(=N/O)C(N)=O)n1 -5.41%
O=C(COC(=O)c1cccc(S(=O)(=O)N2CCc3ccccc32)c1)NC1CCS(=O)(=O)C1 (stereo unspecified) -7.64%
CN1[C@@H](CC(=O)c2ccccc2)CCC[C@H]1C[C@H](O)c1ccccc1 0.67%
O=C(CSc1n[nH]c(=O)[nH]c1=O)c1ccccc1 -3.82%
CC(O)Cn1cnc2c1c(=O)n(C)c(=O)n2C (stereo unspecified) 0.17%
O=C(CNCC1CCCO1)Nc1ccccc1-n1cccc1 (stereo unspecified) -2.36%
COc1cccc(N2CCN(CC(=O)c3c[nH]c4ccc(OC)cc34)CC2C)c1 (stereo unspecified) -1.45%
COC(=O)c1c(NC(=O)CCc2ccc(C)o2)sc(C)c1C 1.27%
O=C(COC(=O)c1cc(S(=O)(=O)N2CCOCC2)cs1)c1ccccc1 -1.97%
Cc1ccc(S(=O)(=O)NCC(=O)OCN2C(=O)c3ccccc3C2=O)cc1 0.16%
COc1ccc(C(=O)Nc2ccc(S(=O)(=O)Nc3onc(C)c3C)cc2)cc1 -0.91%
O=C(O)CCN(CCC(=O)O)c1nnc(SCc2ccccc2)s1 -3.55%
CS(=O)(=O)N(CC(=O)N1CCc2ccccc2C1)c1ccc2c(c1)OCO2 2.13%
C=CCSc1nnc(NC(=O)c2ccc(S(=O)(=O)NCC3CCCO3)cc2)s1 (stereo unspecified) -3.71%
OC(CCCN1CCC(O)(c2ccc(Cl)cc2)CC1)c1ccc(F)cc1 (stereo unspecified) 4.5%
COc1ccc(C(O)C(CN2CCOCC2)c2ccccc2)cc1F (stereo unspecified) 1.64%
C=CCn1c(SCC(=O)NCC2CCCO2)nc2scc(-c3ccco3)c2c1=O (stereo unspecified) 2.58%
Cc1ccc(C)c(CSc2nnc(CCN)o2)c1 5.45%
Cc1c(N=C2SCC(=O)N2c2c(C)n(C)n(-c3ccccc3)c2=O)c(=O)n(-c2ccccc2)n1C -1.31%
COc1cc(C2N=C(c3ccccc3)NO2)cc(Br)c1O (stereo unspecified) -10%
CC1(C)Cc2c(sc3c2C2=NCCN2C=N3)CS1 2.73%
Cc1ccc(C(C(=O)NC2CCCCC2)N(C(=O)c2csnn2)C2CCCC2)o1 (stereo unspecified) -2.46%
Cc1cn2c(-c3ccncc3)nnc2s1 3.55%
CCOc1ccc(S(=O)(=O)Nc2ccc(Cl)cn2)c(C)c1C 4.43%
CN(C)CCC(c1ccc(Br)cc1)c1ccccn1 (stereo unspecified) -3.5%
COc1ccc(C(c2nnnn2C2CCCC2)N2CCC(C)CC2)c(OC)c1 (stereo unspecified) -3.28%
COCCN(CCOC)C(=O)CCn1c(=O)oc2ccccc21 -0.18%
CCOC(=O)c1sc2cccc(F)c2c1N 6.07%
CC1=NN(c2ccccc2)C(=O)C1 0.67%
COc1nc(-c2ccc(Cl)cc2)ccc1-c1noc(-c2ccncc2)n1 -7.64%

Reference: PubChem BioAssay
